Key:
Experiment in all cases: log2 ratio of Biotin-Ahx-Ub-VS probe labelling (fragment/DMSO); higher = less target engagement (more negative = stronger competition), active = hit call of the paper (q ≤ 0.05, log2 ratio ≤ -1)
Details in all cases: compound concentration: 200 uM; treatment time: 3 h
USP42 = biological target: T1, USP42 (UniProt Q9H9J4)
T1 sequence (whole entry): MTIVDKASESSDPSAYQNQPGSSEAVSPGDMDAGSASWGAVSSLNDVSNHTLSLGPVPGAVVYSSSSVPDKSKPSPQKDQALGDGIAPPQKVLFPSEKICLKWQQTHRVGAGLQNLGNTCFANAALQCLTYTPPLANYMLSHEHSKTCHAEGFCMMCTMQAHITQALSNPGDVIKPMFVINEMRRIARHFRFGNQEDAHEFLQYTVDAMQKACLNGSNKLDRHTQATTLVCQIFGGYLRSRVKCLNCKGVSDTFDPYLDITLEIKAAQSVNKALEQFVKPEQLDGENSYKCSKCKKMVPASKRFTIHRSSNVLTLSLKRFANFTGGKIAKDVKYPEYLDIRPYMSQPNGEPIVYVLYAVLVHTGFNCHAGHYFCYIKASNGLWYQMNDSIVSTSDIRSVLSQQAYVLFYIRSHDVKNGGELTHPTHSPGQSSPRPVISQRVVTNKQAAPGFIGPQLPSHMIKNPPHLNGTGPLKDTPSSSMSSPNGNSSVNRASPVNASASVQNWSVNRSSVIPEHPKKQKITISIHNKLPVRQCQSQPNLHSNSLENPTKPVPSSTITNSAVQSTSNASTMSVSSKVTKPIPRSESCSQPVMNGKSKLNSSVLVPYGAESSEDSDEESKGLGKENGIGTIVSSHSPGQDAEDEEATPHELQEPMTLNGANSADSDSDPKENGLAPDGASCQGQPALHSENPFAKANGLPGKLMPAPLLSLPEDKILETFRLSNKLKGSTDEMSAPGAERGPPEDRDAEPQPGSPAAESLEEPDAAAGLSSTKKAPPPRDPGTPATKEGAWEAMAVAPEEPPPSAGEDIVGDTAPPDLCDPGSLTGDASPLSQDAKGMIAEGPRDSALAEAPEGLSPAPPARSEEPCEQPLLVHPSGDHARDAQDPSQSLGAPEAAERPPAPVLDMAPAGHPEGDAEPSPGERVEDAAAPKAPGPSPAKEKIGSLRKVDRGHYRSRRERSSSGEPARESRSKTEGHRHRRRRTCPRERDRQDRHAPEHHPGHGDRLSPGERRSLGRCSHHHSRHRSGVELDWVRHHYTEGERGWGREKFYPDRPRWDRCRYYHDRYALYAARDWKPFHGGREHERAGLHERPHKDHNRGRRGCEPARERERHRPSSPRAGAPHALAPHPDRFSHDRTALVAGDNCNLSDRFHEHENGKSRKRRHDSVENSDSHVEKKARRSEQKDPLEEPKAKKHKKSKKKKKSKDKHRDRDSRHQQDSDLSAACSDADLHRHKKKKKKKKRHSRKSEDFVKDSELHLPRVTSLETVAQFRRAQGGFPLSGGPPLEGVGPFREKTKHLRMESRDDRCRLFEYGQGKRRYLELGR
How it was run: (§1)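 HEK293T lysate, 495 µg per sample in Tris/CHAPS/IGEPAL buffer with protease inhibitors, was treated in triplicate with fragment at 200 µM or vehicle for 3 h and then with Biotin-Ahx-Ub-VS at 0.5 µM final for 1 h. Labelled DUBs were NeutrAvidin-enriched, digested with LysC and trypsin, and run by diaPASEF LC-MS/MS. Spectronaut label-free quantities were global-median-normalised, and values are average log2 fragment/vehicle ratios by unpaired t-test on proteins with ≥2 unique peptides.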

USP46 = USP46 (UniProt P62068)
How it was run: as §1

USP47 = biological target: T2, USP47 (UniProt Q96K76)
T2 sequence (whole entry): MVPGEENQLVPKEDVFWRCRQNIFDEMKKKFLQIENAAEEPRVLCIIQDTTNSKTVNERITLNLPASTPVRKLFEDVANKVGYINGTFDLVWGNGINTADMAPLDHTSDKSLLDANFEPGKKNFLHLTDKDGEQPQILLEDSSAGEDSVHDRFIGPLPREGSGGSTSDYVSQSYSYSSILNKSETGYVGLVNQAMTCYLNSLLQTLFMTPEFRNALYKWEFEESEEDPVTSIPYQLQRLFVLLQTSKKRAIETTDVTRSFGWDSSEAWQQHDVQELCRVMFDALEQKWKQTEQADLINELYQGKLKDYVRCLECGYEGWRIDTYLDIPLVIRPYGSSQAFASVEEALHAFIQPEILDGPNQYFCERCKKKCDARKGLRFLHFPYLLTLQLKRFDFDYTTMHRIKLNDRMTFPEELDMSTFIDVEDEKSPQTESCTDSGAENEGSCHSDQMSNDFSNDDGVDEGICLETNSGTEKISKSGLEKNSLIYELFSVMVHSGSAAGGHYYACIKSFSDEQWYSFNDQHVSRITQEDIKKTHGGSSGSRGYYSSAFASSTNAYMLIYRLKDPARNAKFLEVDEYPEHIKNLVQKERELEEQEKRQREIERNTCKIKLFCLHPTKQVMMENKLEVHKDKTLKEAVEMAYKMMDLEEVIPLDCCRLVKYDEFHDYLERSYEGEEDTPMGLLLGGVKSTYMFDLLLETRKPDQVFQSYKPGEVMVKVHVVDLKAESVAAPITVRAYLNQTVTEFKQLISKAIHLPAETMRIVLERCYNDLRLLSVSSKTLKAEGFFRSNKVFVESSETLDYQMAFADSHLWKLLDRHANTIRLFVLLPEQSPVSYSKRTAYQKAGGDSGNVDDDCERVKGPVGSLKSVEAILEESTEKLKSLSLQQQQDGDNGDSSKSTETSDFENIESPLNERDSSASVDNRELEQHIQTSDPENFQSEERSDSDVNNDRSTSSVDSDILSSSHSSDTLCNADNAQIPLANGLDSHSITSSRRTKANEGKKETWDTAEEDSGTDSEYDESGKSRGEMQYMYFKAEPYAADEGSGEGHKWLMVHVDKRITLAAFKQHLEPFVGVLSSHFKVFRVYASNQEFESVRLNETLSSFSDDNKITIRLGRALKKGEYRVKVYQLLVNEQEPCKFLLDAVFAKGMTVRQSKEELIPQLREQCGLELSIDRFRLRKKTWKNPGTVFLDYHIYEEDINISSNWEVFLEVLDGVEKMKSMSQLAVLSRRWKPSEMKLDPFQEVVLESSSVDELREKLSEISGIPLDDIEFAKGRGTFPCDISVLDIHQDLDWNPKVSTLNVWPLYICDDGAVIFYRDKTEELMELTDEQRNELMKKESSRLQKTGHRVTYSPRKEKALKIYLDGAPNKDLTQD
How it was run: as §1

USP48 = biological target: T3, USP48 (UniProt Q86UV5)
T3 sequence (whole entry): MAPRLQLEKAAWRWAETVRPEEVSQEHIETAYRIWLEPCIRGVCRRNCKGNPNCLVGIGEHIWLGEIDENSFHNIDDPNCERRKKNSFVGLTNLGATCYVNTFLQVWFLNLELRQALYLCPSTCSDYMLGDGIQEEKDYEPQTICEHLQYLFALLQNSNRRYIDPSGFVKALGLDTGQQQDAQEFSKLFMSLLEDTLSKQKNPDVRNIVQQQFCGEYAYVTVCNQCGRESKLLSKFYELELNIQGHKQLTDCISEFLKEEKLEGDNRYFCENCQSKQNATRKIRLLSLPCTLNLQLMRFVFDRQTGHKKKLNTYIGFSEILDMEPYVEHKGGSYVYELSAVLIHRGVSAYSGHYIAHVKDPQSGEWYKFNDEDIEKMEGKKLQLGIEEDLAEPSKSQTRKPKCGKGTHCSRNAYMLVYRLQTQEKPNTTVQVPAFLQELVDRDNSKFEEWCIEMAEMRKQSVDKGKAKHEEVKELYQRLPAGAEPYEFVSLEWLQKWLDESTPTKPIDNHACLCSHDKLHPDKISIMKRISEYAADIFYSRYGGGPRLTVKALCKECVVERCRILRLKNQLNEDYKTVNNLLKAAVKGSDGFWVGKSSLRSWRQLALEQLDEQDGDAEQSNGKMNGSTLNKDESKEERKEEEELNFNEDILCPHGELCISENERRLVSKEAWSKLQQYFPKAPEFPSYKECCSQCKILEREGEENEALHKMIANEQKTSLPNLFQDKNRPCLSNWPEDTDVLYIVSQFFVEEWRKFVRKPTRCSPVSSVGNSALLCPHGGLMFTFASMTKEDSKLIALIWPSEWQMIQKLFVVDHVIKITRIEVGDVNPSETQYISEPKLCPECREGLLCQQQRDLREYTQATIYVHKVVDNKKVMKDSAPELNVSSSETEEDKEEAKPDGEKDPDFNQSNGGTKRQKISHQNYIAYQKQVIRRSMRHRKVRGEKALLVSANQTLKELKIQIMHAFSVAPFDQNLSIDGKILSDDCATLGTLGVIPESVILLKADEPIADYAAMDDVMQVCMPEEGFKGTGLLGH
How it was run: as §1

USP5 = biological target: T4, USP5 (UniProt P45974)
T4 sequence (whole entry): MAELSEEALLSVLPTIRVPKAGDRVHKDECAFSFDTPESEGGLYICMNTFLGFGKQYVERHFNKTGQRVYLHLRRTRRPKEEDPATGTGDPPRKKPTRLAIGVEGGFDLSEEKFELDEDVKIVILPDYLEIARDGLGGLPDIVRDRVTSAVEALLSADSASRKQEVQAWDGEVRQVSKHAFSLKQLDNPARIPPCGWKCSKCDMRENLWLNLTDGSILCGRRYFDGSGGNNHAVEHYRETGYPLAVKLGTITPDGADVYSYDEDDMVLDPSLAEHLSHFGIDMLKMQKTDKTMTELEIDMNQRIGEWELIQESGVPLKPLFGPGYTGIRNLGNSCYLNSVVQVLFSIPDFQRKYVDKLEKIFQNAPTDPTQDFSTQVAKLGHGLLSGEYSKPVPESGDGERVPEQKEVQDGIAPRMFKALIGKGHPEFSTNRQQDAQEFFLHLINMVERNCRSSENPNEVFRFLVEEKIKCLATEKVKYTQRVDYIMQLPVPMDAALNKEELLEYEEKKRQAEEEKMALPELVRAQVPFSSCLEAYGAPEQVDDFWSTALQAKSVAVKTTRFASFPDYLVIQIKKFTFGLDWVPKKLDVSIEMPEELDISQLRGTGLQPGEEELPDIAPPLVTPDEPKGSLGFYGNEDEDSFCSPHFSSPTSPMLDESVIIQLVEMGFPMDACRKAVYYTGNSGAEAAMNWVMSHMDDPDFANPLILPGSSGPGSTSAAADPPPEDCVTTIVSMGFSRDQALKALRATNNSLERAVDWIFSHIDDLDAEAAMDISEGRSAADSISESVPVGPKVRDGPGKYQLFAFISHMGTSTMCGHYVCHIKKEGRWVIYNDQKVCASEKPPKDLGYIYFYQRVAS
How it was run: as §1

USP54 = USP54 (UniProt Q70EL1)
How it was run: as §1

USP7 = USP7 (UniProt Q93009)
How it was run: as §1

USP8 = biological target: T5, USP8 (UniProt P40818)
T5 sequence (whole entry): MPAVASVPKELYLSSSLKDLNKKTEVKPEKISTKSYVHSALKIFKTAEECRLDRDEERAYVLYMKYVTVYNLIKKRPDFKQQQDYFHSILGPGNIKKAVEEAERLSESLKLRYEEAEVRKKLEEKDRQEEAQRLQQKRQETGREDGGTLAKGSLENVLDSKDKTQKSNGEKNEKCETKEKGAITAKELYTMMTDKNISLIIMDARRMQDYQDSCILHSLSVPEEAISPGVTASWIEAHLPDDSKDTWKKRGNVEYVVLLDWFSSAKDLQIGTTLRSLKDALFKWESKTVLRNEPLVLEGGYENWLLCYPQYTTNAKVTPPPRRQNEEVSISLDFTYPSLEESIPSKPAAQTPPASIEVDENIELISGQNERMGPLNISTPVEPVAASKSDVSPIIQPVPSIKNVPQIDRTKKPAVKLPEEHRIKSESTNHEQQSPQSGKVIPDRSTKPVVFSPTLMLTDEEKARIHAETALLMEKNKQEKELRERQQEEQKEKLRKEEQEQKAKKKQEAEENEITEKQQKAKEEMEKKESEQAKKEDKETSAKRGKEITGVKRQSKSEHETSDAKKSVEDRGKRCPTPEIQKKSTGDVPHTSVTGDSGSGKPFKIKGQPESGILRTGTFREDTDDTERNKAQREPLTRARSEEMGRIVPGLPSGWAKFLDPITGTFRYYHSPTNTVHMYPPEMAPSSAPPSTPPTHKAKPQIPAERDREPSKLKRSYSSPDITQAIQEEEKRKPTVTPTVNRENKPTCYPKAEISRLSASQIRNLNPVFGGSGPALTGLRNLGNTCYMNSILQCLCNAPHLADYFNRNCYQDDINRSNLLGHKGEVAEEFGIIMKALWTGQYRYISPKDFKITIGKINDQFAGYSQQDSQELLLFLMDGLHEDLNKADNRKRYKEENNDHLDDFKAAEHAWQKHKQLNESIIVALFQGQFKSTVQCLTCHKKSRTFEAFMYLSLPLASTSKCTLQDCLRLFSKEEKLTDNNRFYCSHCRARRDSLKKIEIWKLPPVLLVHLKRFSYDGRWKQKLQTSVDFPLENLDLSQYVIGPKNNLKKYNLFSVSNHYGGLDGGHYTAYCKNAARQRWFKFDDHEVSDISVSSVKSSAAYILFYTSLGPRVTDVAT
How it was run: as §1

USP9X = USP9X (UniProt Q93008)
How it was run: as §1

UniProt O00487 = biological target: UniProt O00487
How it was run: as §1

Measured: log2 ratio of Biotin-Ahx-Ub-VS probe labelling

USP54, sequence (Q70EL1 whole entry): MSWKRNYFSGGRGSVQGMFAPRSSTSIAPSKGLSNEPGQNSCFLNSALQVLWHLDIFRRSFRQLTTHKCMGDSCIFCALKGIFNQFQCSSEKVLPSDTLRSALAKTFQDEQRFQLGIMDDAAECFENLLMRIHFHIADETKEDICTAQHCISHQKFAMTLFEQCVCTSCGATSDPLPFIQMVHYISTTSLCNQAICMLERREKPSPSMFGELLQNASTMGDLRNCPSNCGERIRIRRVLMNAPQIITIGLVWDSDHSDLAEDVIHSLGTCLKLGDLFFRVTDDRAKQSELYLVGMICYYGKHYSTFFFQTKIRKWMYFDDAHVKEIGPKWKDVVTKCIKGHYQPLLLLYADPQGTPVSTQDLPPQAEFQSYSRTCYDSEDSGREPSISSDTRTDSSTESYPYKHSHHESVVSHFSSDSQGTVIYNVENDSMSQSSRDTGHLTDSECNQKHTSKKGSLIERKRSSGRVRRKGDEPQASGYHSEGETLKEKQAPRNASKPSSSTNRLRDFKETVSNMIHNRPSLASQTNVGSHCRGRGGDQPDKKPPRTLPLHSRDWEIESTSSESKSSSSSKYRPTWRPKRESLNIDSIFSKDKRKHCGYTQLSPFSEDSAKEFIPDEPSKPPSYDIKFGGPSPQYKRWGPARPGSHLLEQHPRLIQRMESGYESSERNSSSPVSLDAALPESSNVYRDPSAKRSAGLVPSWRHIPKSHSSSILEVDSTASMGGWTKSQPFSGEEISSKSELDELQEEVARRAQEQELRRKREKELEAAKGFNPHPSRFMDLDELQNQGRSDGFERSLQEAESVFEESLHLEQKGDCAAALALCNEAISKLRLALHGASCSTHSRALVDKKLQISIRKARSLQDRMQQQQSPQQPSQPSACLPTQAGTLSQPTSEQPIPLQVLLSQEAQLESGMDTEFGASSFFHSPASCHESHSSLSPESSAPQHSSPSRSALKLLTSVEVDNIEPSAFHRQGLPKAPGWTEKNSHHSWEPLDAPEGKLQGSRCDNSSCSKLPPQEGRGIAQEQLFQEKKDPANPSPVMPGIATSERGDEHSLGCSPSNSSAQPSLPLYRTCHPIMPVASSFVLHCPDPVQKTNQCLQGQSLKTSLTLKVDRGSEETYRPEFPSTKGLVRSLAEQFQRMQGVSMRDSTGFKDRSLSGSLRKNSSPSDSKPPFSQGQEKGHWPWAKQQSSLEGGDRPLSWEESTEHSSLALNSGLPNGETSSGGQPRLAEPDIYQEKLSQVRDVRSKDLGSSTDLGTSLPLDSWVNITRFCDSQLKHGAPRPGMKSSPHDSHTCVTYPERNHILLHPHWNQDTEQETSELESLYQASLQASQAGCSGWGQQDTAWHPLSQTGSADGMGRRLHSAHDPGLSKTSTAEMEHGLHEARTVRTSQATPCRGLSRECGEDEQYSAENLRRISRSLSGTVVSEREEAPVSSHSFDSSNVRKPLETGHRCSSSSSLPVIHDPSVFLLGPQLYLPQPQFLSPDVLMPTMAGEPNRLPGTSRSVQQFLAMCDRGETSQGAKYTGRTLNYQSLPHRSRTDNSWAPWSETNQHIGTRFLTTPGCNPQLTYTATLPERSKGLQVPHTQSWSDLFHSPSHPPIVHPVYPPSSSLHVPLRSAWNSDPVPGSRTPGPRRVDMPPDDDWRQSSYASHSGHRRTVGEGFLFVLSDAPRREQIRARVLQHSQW
USP46, sequence (P62068 whole entry): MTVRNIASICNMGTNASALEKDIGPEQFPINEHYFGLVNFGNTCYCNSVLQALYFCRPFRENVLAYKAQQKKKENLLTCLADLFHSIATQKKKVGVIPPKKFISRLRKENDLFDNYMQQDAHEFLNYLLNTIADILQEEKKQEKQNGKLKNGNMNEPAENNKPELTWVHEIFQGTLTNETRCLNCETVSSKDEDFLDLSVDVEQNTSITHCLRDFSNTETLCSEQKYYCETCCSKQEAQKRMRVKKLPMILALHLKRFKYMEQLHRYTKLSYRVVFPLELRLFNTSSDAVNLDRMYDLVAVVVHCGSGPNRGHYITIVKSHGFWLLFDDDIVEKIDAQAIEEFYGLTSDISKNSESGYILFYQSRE
USP9X, sequence (Q93008 whole entry): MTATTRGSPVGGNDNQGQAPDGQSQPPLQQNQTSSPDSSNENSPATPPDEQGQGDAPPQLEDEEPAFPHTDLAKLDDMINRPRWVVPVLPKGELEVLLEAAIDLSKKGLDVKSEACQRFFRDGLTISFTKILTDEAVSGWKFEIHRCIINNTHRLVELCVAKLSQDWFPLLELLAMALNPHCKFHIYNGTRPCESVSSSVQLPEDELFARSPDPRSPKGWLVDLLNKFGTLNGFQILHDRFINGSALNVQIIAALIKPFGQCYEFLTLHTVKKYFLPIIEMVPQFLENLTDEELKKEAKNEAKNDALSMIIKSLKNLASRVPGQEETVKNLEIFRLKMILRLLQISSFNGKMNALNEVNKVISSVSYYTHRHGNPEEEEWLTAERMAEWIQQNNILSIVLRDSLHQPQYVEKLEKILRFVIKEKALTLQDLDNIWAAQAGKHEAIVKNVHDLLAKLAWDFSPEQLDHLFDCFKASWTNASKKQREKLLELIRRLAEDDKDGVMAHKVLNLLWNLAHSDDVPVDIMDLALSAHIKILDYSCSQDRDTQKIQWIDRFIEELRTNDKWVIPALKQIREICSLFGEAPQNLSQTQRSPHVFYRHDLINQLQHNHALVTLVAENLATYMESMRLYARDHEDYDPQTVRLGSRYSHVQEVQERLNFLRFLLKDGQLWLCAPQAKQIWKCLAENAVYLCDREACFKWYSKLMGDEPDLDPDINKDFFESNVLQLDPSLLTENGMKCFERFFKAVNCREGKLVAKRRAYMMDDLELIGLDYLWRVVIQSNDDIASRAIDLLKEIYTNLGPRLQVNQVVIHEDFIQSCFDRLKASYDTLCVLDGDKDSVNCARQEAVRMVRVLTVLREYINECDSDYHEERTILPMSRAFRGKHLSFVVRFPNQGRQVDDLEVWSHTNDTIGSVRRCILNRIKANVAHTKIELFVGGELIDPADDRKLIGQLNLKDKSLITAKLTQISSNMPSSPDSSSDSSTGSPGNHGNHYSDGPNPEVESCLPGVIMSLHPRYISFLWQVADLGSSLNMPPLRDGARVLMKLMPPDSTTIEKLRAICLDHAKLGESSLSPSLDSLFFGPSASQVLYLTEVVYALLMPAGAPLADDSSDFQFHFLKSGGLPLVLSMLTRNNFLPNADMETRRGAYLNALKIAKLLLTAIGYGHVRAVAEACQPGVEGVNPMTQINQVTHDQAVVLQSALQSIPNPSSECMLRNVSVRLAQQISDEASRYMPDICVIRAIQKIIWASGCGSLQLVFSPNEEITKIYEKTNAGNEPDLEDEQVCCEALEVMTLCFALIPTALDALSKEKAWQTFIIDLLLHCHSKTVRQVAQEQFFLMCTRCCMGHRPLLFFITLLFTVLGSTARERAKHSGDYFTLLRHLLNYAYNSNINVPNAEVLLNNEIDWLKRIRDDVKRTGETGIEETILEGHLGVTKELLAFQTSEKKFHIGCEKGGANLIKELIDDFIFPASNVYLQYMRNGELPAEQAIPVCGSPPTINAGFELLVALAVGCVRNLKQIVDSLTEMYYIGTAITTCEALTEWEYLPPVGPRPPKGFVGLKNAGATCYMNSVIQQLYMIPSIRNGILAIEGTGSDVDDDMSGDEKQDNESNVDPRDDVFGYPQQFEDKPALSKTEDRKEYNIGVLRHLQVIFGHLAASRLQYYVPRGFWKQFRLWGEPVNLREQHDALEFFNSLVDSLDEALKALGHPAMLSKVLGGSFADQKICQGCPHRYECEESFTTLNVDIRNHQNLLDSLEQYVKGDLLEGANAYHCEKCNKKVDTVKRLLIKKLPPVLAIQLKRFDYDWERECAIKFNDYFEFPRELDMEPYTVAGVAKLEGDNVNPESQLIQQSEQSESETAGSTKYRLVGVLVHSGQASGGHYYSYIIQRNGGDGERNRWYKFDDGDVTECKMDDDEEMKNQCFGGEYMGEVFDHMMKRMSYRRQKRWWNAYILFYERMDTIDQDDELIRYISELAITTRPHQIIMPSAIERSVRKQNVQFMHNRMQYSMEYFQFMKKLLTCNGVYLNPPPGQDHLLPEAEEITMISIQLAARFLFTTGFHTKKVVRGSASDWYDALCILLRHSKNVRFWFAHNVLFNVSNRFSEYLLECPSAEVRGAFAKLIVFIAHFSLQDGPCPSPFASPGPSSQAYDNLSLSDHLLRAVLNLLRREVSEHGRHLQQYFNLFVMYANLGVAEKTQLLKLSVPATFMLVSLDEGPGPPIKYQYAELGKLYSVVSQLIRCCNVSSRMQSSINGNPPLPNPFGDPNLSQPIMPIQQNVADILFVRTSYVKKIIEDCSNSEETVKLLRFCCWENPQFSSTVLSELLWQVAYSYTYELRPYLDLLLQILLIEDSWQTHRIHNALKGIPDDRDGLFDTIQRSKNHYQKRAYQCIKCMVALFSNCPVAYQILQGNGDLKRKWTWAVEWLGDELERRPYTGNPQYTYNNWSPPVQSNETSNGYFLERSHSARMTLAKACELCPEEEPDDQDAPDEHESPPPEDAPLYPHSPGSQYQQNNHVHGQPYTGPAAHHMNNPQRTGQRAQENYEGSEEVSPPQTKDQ
UniProt O00487, sequence (O00487 whole entry): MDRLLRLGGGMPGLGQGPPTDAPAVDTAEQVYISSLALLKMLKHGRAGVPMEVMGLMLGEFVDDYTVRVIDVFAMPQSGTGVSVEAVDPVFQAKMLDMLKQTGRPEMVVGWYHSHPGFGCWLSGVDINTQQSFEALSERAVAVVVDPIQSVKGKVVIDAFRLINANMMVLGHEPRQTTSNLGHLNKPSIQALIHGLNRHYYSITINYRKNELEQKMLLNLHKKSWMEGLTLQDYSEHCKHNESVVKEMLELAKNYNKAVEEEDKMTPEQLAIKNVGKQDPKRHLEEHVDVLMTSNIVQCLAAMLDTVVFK

Cc1cc(NC(=O)CCl)n(-c2ccccc2)n1
inactive: USP42 0.45 | USP46 -0.023 | USP47 -0.584 | USP48 0.128 | USP5 -0.00592 | USP54 -0.0011 | USP7 -0.0104 | USP8 -0.118 | USP9X 0.0409 | UniProt O00487 -0.0689

Source: the supplement of paper PMC11732987, “Enantioselective OTUD7B fragment discovery through chemoproteomics screening and high-throughput optimisation” (Communications Chemistry, 2025)
